Drawing on PubChem BioAssay AID1345085 (National Center for Advancing Translational Sciences (NCATS), 2018), this text covers Potency for 13 compounds.

Inconclusive results are not listed. Where a call stands in place of a potency, no number is given. Active and inactive are the calls of the source. The call rests on the fitted dose curve; in most records, active means well fitted cell-killing curve with a large enough effect; inconclusive means small, poorly fitted or top-dose-only effect, or effect the other way; inactive means no such curve, though single readings can be large or run the other way.
Potency means the concentration at half of the fitted maximal effect.

The assay deals with C33A. The experiment in a line: Confirmatory qHTS for gynecologic anti-cancer compounds from libraries of approved drugs and bioactive compounds. Further: nearly all actives have a fitted effect of over 55% in size. Particulars: gynecologic cancer cell panel viability, ATPlite luminescence, 48 h; series mostly up to 57.6 µM. The procedure, abridged:
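ATPlite luminescence read-out of cell viability; IC50 from 11-point 1:3 titrations, 57.5 uM to 0.977 nM, 48 h compound exposure at 37 C, 5% CO2. Cells seeded at 1,000/well 16 h before dosing.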
(In qHTS, concentration-response curves come from the screen itself.)
In the case of `C=CC(=O)Nc1cccc(Oc2nc(Nc3ccc(N4CCN(C)CC4)cc3)ncc2Cl)c1`, the Potency was 24.3 µM (active). For `CN1CCN(Cc2ccc(NC(=O)Nc3ccc(Oc4cc(NC(=O)C5CC5)ncn4)cc3)cc2C(F)(F)F)CC1` the value was 7.69 µM (active).

As for `N=C(N)c1ccc(OCCCCCOc2ccc(C(=N)N)cc2)cc1`, the Potency entry was “inactive”. `COc1c(C)c2c(c(O)c1C/C=C(\C)CCC(=O)O)C(=O)OC2`: the Potency entry was “inactive”. With `CC(=O)c1cnc2ccc(-c3cc(Cl)c(O)c(Cl)c3)nc2c1NC1CCC(CN(C)C)CC1` (stereo not drawn), the Potency is 1.4 µM (active). As to `CCN1CCN(Cc2ccc(-c3cc4c(NC(C)c5ccccc5)ncnc4[nH]3)cc2)CC1` (stereo not drawn), the Potency was 27.3 µM (active).

`Cc1cc(SCc2sc(-c3ccc(C(F)(F)F)cc3)nc2C)ccc1OCC(=O)O`: the Potency entry is “inactive”. Then `CCN(CC)CCCC(C)Nc1c2ccc(Cl)cc2nc2ccc(OC)cc12` (stereo not drawn), with 24.3 µM (active). Then `O=c1c2ccccc2nc2n1CCc1c-2[nH]c2ccccc12`, with “inactive”; and `Nc1ncnc2c1ncn2[C@@H]1O[C@H](CO)C[C@H]1O`, with “inactive”; and `CC(=O)Nc1cccc(-n2c(=O)n(C3CC3)c(=O)c3c(Nc4ccc(I)cc4F)n(C)c(=O)c(C)c32)c1`, with “inactive”.

On to `FC(F)(F)c1ccc(/C=C/c2nc(COc3ccc(CCCCn4ccnn4)cc3)co2)cc1`, for which the Potency entry was “inactive”. For `CC[C@]1(O)C[C@H]2CN(CCc3c([nH]c4ccccc34)[C@@](C(=O)OC)(c3cc4c(cc3OC)N(C=O)[C@H]3[C@@](O)(C(=O)OC)[C@H](OC(C)=O)[C@]5(CC)C=CCN6CC[C@]43[C@@H]65)C2)C1` the value was 0.306 µM (active).
